Measurements from publication PMC4552634, “A New Set of Chemical Starting Points with Plasmodium falciparum Transmission-Blocking Potential for Antimalarial Drug Discovery” (PLoS ONE, 2015).
Out of some 13,000 compounds screened, about 3,200 (25%) showed an effect of 50% or more. Some of the results follow.

Each compound was assayed on P. falciparum stage V gametocytes. Details: 48 h, 5 µM; inhibitor.
Set-up: BacTiter-Glo ATP luminescence viability of purified stage V gametocytes in 384-well plates, per cent inhibition versus DMSO

SMILES	% Inhibition [%]
C=C[C@H]1CN2CC[C@H]1C[C@H]2[C@H](O)c1cc(/C=C/c2ccc(F)cc2)nc2ccc(OC)cc12 [TCMDC-141366]	-44.1
CC(=NNc1nc2ccccc2s1)c1ccccn1 [TCMDC-124267]	64.52
O=C(Nc1ccc(-c2nc3ccccc3[nH]2)cc1)c1ccc(N2CCCC2)c([N+](=O)[O-])c1 [TCMDC-124370]	0.2157
Cc1cc(OCCCN2CCCCC2C)ccc1NC(=O)COc1ccc(Cl)cc1C(=O)c1cc(Cl)cc(C#N)c1 (stereo not drawn) [TCMDC-134727]	73.35
Cc1cc(-c2ccc(CNCCc3cccs3)cc2)ccc1S(=O)(=O)NCc1ccccc1 [TCMDC-132473]	18.33
CCc1c(CCNCCCCCCNC(C)Cc2ccc3c(c2CC)OCO3)ccc(OC)c1OC (stereo not drawn) [TCMDC-132052]	111
O=C(NCCCc1ccccc1)c1ccc(O)c(-c2cc(Cl)cc(Cl)c2)c1 [TCMDC-140159]	-73.77
CC(C)(CN)c1nc(-c2ccc(Br)c(O)c2)c(-c2ccncc2)[nH]1 [TCMDC-140680]	-59.77
CC(C)CC(C)NC(=O)C1Cc2c([nH]c3cc(Cl)ccc23)C2(CCN(CCc3ccccc3)CC2)N1 (stereo not drawn) [TCMDC-141298]	48.04
CCCC(C)Nc1nc(C)cc(N[C@@H](Cc2ccccc2)C(=O)NCc2ccc(C)cc2)n1 (stereo partly drawn) [TCMDC-134894]	-11.47
O=C(/C=C/c1ccc(Cl)c(Cl)c1)NCCCCCN1CCC(NC(=O)c2ccc(F)cc2)CC1 [TCMDC-135840]	0.6546
CCCS(=O)(=O)c1nc(S(=O)(=O)c2ccc(Cl)cc2)c(N2CCCCC2)s1 [TCMDC-124768]	-49.43
COc1ccc(CNCc2ccccc2)cc1-c1ccc(S(=O)(=O)NCCN2CCCC2)c(F)c1 [TCMDC-132265]	101.3
O=C(Nc1ccccc1Cc1ccccc1)c1ccccc1C(F)(F)F [TCMDC-123550]	54.56
CC(C)(C)CNCC(C)(C)c1nc(-c2ccc(Cl)c(O)c2)c(-c2ccncc2)[nH]1 [TCMDC-140549]	-40.13
COc1ccc2nccc(N3CCC(SCCNS(=O)(=O)c4ccc5c(c4)OCCO5)C3)c2n1 (stereo not drawn) [TCMDC-134549]	-1.611
COc1cc(Nc2nccc(N3CCC(NC(=O)C4COc5ccccc5O4)C3)n2)cc(OC)c1OC (stereo not drawn) [TCMDC-133625]	-0.8923
COc1ccc(C(=O)C2CCN(CCCCNC(=O)c3ccc(NC(=O)c4cc(Cl)cc(Cl)c4)cc3)CC2)cc1 [TCMDC-138228]	-14.09
COc1ccc(NC(=O)Nc2cccc(-c3ccc(-c4nc5cccc(C)c5[nH]4)s3)c2)cc1 [TCMDC-133242]	1.322
Cc1nc2ccccc2n1C1CC2CCC(C1)N2CCCC1(c2ccccc2)CCN(C(=O)OCc2ccccc2)CC1 (stereo not drawn) [TCMDC-138708]	52.65
COc1ccc(Nc2nc(NN=Cc3cc(Br)c(O)cc3O)nc(Nc3ccc([N+](=O)[O-])cc3)n2)cc1 [TCMDC-124181]	28.04
CC(=O)Nc1ccc(S(=O)(=O)Nc2ccc(Nc3nc(C)cc(N4CCCCC4)n3)cc2)cc1 [TCMDC-124950]	-6.943

SMILES	% Inhibition [%]
C[C@H](Nc1c(Nc2ccc3[nH]ccc3c2)c(=O)c1=O)C1CCCCC1 [TCMDC-138193]	-95.47
CC[C@H](C)CNC(=O)c1ccc(-c2cccc(CN3CCC(N4CCCC4)CC3)c2)nc1 [TCMDC-134222]	28.35
Cc1c(S(=O)(=O)Nc2ccc3ccn(CCN(C)C)c3c2)sc2ccc(Cl)cc12 [TCMDC-139126]	-31.84
CCCCCN1CCCCC(NS(=O)(=O)c2ccc(C(=O)Nc3ccc(C(F)(F)F)cc3)cc2)C1 (stereo not drawn) [TCMDC-133681]	-39.58
Cc1c(Br)cc2[nH]c(-c3ccc(C(=O)NC4CCN(Cc5ccccc5)CC4)cc3)nc2c1C [TCMDC-140026]	-88.51
CCNc1cc(CC)nc(Nc2ccc(C)cc2)n1 [TCMDC-133992]	-2.88
CC(C)c1sc(N2CCN(C)CC2)nc1C(=O)NCCc1ccc(Cl)c(Cl)c1 [TCMDC-134295]	11.7
COC(=O)Cn1c2ccccc2c2c(N)c(C(=O)OC)c(C)nc21 [TCMDC-131562]	7.659
Cc1cccc2[nH]c(-c3cccc(-c4ccc(NC(=O)NCc5ccccc5)cc4)c3)nc12 [TCMDC-133158]	-0.2096
NC(=O)c1ccc(NCC(=O)Nc2cccc(-c3cccc(-c4nc5ccccc5[nH]4)c3)c2)cc1 [TCMDC-132162]	2.725
COc1cc2ccccc2cc1CNCCCCCCNCc1cc2ccccc2cc1OC [TCMDC-137955]	4.122
COc1ccccc1N1CCN(Cc2cc(C(C)C)c(C)cc2O)CC1 [TCMDC-124541]	-1.392
Cc1ccc2nc(-c3cc(-c4ccc(OCc5ccccc5)cc4)cnc3N)[nH]c2c1 [TCMDC-135839]	-50.65
Fc1ccc2c(NN=Cc3ccccc3F)ccnc2c1 [TCMDC-142018]	101.1
COc1ccc(C2SCC(=O)N2CCc2ccc(OC)c(OC)c2)cc1 (stereo not drawn) [TCMDC-125738]	0.3725
CC(C)CN1CCN(CCNc2c3ccccc3nc3ccccc23)CC1 [TCMDC-138008]	92.54
CCCC(=O)NC(NC(=S)Nc1ccc([N+](=O)[O-])cc1)C(Cl)(Cl)Cl (stereo not drawn) [TCMDC-125817]	27.07
CN(C)c1ccc2c(c1)Sc1cc(N(C)C)ccc1N2C(=O)c1cccc(C(=O)O)c1 [TCMDC-124169]	30.57
COc1ccccc1CNc1ccnc(N2CC(Oc3ccc(F)cc3)C2)n1 [TCMDC-135118]	57.67
CCCc1ccccc1Nc1nc(C)cc(N(CC)CCCN2CCCCC2)n1 [TCMDC-132434]	49.3
COc1ccc2nccc([C@@H](O)CN3CCC(NCc4nc5c(OCc6ccccc6)cccc5[nH]4)CC3)c2c1 [TCMDC-141083]	34.25
Cc1ccc(C)c(NC(=O)Nc2ccc(C)c(-c3ccc(C(=O)Nc4ccncc4)cc3)c2)c1 [TCMDC-133703]	-9.34

SMILES	% Inhibition [%]
CC(C)Sc1nc2c(c(=O)n1Cc1ccco1)C1(CCCCC1)Cc1ccccc1-2 [TCMDC-125100]	0.5988
O=C(Nc1cc2cc(-c3ccc(CN4CCCCC4)cc3)ccc2n2cnnc12)NC1CCCC1 [TCMDC-136882]	63.39
CC(C)NCc1cccc(-c2ccc(-c3nc4ccc(C(F)(F)F)cc4[nH]3)cc2)c1 [TCMDC-132742]	-56.16
c1ccc(Oc2ccc(Nc3ccnc4cc(-c5ccc(CN6CCCCC6)o5)ccc34)cc2)nc1 [TCMDC-138422]	-0.3034
Oc1ccc(CCNCCCCCCNCCc2ccc(Br)cc2)cc1O [TCMDC-131263]	95.59
CCN(CC)/C(=N/C(=N)Nc1ccc(C)cc1)NCCCCCCN/C(=N\C(=N)Nc1ccc(C)cc1)N(CC)CC [TCMDC-131810]	116.5
CCCc1cc(OC)c(CC2c3cc(O)c(C)cc3CCN2C)cc1OC (stereo not drawn) [TCMDC-137164]	-32.49
O=C(/C=C/c1c(Cl)cccc1Cl)NC1CCC(CN2C3CCC2CC(c2c[nH]c4ccccc24)C3)CC1 (stereo not drawn) [TCMDC-140103]	74.61
O=C(Nc1cccc(CN2CCCN(Cc3ncc[nH]3)CC2)c1)c1ccc2ccccc2c1 [TCMDC-141856]	45.36
COc1ccc(NC(=O)Nc2nc(-c3ccc(Cl)c(C)c3)cs2)cc1N1CCN(C)CC1 [TCMDC-139155]	8.522
Cc1cc(N[C@@H](CC(C)C)C(=O)Nc2ccccc2)nc(NCCc2ccccc2)n1 [TCMDC-134780]	99.12
C=C[C@]1(C)C[C@@H](OC(=O)CNC[C@@H](O)CN2C[C@H](c3ccnc4ccc(OC)nc34)OC2=O)[C@]2(C)[C@H](C)CC[C@]3(CCC(=O)[C@H]32)[C@@H](C)[C@@H]1O [TCMDC-135366]	-2.122
CSc1nc2nc(C)c(Cc3cccc(C(F)(F)F)c3)c(C)n2n1 [TCMDC-123763]	-63.49
COc1cccc(COCC(O)CN(CCc2ccccn2)C(=O)c2ccccc2F)c1 (stereo not drawn) [TCMDC-141311]	5.48
N#Cc1ccc(-c2ccc(C(=O)NCC3CCN(CCN4CCC(c5ccc6c(c5OCC(N)=O)CCCC6)CC4)CC3)cc2)cc1 [TCMDC-134563]	103.8
O=C(/C=C/c1ccc(Cl)c(Cl)c1)NCCCCCCN1CCN(C(=O)Nc2cc(Cl)nc(Cl)c2)CC1 [TCMDC-135891]	-18.09
O=C(c1ccc(-c2cccc(-c3nc4cc(C(F)(F)F)ccc4[nH]3)c2)cc1)N1CCCCC1CN1CCC(O)C1 (stereo not drawn) [TCMDC-132348]	-20.7
CC(C)CNCc1cccc(-c2ccc(CN(C(=O)Nc3ccccc3)C3CCN(Cc4ccccc4)CC3)cc2)c1 [TCMDC-140597]	96.79
Cc1nn(CC(O)Cn2c3ccc(Br)cc3c3cc(Br)ccc32)c(C)c1Br (stereo not drawn) [TCMDC-124164]	72.64
CC1(C)C(N(O)C(=O)Nc2ccc(Cl)c(Cl)c2)N(c2ccc(Cl)c(Cl)c2)C(=O)N1CCc1ccccc1 (stereo not drawn) [TCMDC-125555]	-2.423
O=C(NCC1CCN(Cc2ccc3c(c2)OCCO3)C1)c1cc(-c2cccc(C(F)(F)F)c2)cs1.O=C(O)C(F)(F)F (stereo not drawn) [TCMDC-134458]	1.256
Cc1ccccc1C1CCN(C2CCC(NC(=O)c3ccc(-c4ccccc4)s3)CC2)CC1 (stereo not drawn) [TCMDC-134113]	-48.7
